# Measured values published in paper PMC8769072, “Proteome‐scale mapping of binding sites in the unstructured regions of the human proteome” (Molecular Systems Biology, 2022).
# Assays:
# [1] = target: NEDD4 890-928, P46934
# [2] = target: MAP1LC3A 2-121, Q9H492
# [3] = target: YAP1 169-207, P46937
# [4] = target: MAP1LC3B 2-119, Q9GZQ8
# Sequence of NEDD4 890-928, P46934 (P46934 890-928): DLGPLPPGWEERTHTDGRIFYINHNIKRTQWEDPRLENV
# Sequence of YAP1 169-207, P46937 (P46937 169-207): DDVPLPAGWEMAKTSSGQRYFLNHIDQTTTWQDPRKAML
binder,measurement,setting,value
"PPPQYIHPNSINVDGN [PRDM4, Q9UKN5]",selected by phage display,[1],confidence 2 (active)
"DSWGIIAEPRQSAFSN [IRS4, O14654]",selected by phage display,[2],confidence 4 (active)
"DLPAYTSPTNFPAVLS [ABCA2, Q9BZC7]",selected by phage display,[1],confidence 3 (active)
"GNSGFQLLDLVHEEGE [SLC7A6OS, Q96CW6]",selected by phage display,[2],confidence 2 (active)
"YLSEGFGYGMPPLYPQ [NFATC4, Q14934]",selected by phage display,[1],confidence 2 (active)
"LAGGPAVGGLPPYATF [OTUD7B, Q6GQQ9]",selected by phage display,[1],confidence 2 (active)
"ADLPPPYSPTPQGPAQ [CYYR1, Q96J86]",selected by phage display,[1],confidence 2 (active)
same,selected by phage display,[3],confidence 3 (active)
"QEEWALLDPSQKNLYR [ZNF878, C9JN71]",selected by phage display,[4],confidence 2 (active)
"KPIKENIEESYVHLDI [FRYL, O94915]",selected by phage display,[4],confidence 3 (active)
"ASDPPPPYSDFHPNNQ [ABRAXAS2, Q15018]",selected by phage display,[1],confidence 3 (active)
"NSTPPPYERTRLSPPR [RBM14, Q96PK6]",selected by phage display,[1],confidence 3 (active)
"WEVVTSAIPRGAWHGA [ZNF419, Q96HQ0]",selected by phage display,[2],confidence 2 (active)
"LPEGFQLLQIDAEGEA [TRMT10B, Q6PF06]",selected by phage display,[2],confidence 2 (active)
"LANVIAPPPPPYTPNP [PROSER1, Q86XN7]",selected by phage display,[1],confidence 2 (active)
"MAMSNGNNDFVVLSNS [DISP1, Q96F81]",selected by phage display,[4],confidence 2 (active)
"DLNSQDRVDHEEWEMV [STBD1, O95210]",selected by phage display,[2],confidence 4 (active)
"EDSLPPYKLKLDLTKL [TMEM59L, Q9UK28]",selected by phage display,[1],confidence 2 (active)
same,selected by phage display,[3],confidence 4 (active)
"LPSYPVAPTSRASPSP [CCDC87, Q9NVE4]",selected by phage display,[1],confidence 3 (active)
"EDGYTQLHFDSQSNTR [CLEC7A, Q9BXN2]",selected by phage display,[4],confidence 2 (active)
"TAPPTYTETLSTAPLA [SYNPO, Q8N3V7]",selected by phage display,[1],confidence 3 (active)
"LNVSSREEAFTDLSLA [USP35, Q9P2H5]",selected by phage display,[2],confidence 3 (active)
"SPPDYLQTVSHPEVYR [SH3D21, A4FU49]",selected by phage display,[1],confidence 3 (active)
"TSPIADFPAPPPYSAV [SYNPO2, Q9UMS6]",selected by phage display,[1],confidence 4 (active)
"NLPVGYPPQYPPTAFQ [PLSCR1, O15162]",selected by phage display,[1],confidence 2 (active)
"SEGTDNGDLPSYVSAF [RINT1, Q6NUQ1]",selected by phage display,[1],confidence 2 (active)
"AEESFTTLNVDIRNHQ [USP9X, Q93008]",selected by phage display,[2],confidence 2 (active)
"VPAFEVLEISPQEVSS [MS4A2, Q01362]",selected by phage display,[2],confidence 2 (active)
"HVRDAIRSYTEDWAIV [DOCK7, Q96N67]",selected by phage display,[4],confidence 2 (active)
"VPFTELVVQSITPHQS [BMP2K, Q9NSY1]",selected by phage display,[2],confidence 3 (active)
"DKNDYLPLYSSSTKVK [ZNF148, Q9UQR1]",selected by phage display,[1],confidence 2 (active)
"ALPPYSNAGDLYSEPV [EGR3, Q06889]",selected by phage display,[1],confidence 2 (active)
